Test results published in PubChem BioAssay.
For some assays here: Results with a measured potency or affinity are listed apart. Activity calls are given as the source filed them. How the calls were made is not given here.

target: Plasmodium falciparum protein kinase 6 (PK6, PF3D7_1337100) (UniProt Q8IDW1); assay: PfPK6 kinase inhibitors, biochemical, TCAMS library (AID 1159586); settings: recombinant PfPK6, Kinase-Glo ATP depletion luminescence
Sequence (Q8IDW1 1-305): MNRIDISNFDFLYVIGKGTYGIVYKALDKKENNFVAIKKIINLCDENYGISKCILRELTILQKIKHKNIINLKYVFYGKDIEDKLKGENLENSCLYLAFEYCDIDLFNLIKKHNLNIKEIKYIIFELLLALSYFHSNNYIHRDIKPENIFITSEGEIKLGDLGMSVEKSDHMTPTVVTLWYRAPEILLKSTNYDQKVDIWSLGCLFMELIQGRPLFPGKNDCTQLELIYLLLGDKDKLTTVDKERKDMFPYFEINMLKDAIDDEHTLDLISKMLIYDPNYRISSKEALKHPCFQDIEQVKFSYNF

outcome, inactive:
CN1CCN(c2cc(NC(=O)c3ccc(-c4ccc(Cl)cc4)cc3)ccc2Cl)CC1
O=C(NCCCCN1CCN(c2cccc3c2OCCO3)CC1)c1ccc(NC(=O)c2cc(Cl)cc(Cl)c2)cc1
O=C(COc1ccc(Cl)c(Cl)c1)NCCCCCN1CCCN(C(=O)Nc2cc(Cl)cc(Cl)c2)CC1
CCN(CCCN1CCCCC1)c1cc(C)nc(Nc2cc(Br)ccc2C)n1
COc1ccc(-c2ccc(Nc3cccc(S(=O)(=O)CCN4CCC(CCN(C)C)CC4)c3)nc2)cn1
O=C(Nc1cccc(-c2csc(-c3nc4ccccc4[nH]3)c2)c1)c1ccoc1
CC(C)CNC(=O)c1cncc(-c2cccc(CNC3Cc4ccccc4C3)c2)c1
CN(Cc1cccc(O)c1)C1CCCN(c2cc(NC(=O)c3ccc(F)cc3)ccn2)C1 (configuration not stated)
COCCNCc1ccc(-c2cccc(CN(C(=O)NCCc3ccccc3)C3CCN(Cc4ccccc4)CC3)c2)cc1
O=C(NCc1cccc(CN2CCOCC2)c1)c1cc(Br)cc(N2CCN(c3ccncc3)CC2)c1
CC(Oc1c(C2CCN(CCCCNC(=O)c3ccc(-c4ccc(Cl)cc4)cc3)CC2)ccc2c1CCCC2)C(N)=O (configuration not stated)
CCn1ncc(Cl)c1CN(C)S(=O)(=O)c1ccc(Br)cc1
NS(=O)(=O)c1ccc(CNC(=O)c2cnc3c(O)cccc3c2Nc2cccc(NC(=O)c3ccc(Cl)c(Cl)c3)c2)cc1
CC(C)C[C@H]1C(=O)N[C@H](C2Cc3ccccc3C2)C(=O)N1[C@@H](C(=O)Nc1ccccc1OCc1ccccc1)c1ccc(F)cc1F
COc1ccc(CN(C)CCCOc2ccc(NC(=O)c3cccc4c(=O)c5cccc(C)c5[nH]c34)cc2)cc1OC
CCCC1N=C(N)N=C(N)N1c1ccc(OC)cc1 (configuration not stated)
OCc1ccc2nc3c(cc2c1)-c1cccc2cccc-3c12
COc1ccc(C)c(Nc2ccnc(Nc3ccc(-c4cnc[nH]4)cc3)n2)c1
Cc1[nH]c(C)c(-c2ccc(OCc3ccccc3)cc2)c(=O)c1Br
CCOc1ccc2nc(C)cc(NN=Cc3cccnc3)c2c1
CN(C)CCNC(=O)c1ccc(-c2cnc3ccc(NCc4ccc(Cl)c(Cl)c4)nn23)cc1
COc1cccc(NC(=O)c2cc([N+](=O)[O-])ccc2NC(=O)CN2CCc3ccccc3C2)c1
CCNC(=O)NC1CCN(Cc2c(-c3cccs3)nc3ccccc3c2C(=O)N[C@@H](C)C2CCCCC2)CC1

target: Protein kinase 7 (PK7), Plasmodium falciparum 3D7 (PF3D7_0213400) (UniProt Q7YTF7); assay: inhibition of Plasmodium PK7 catalytic activity – biochemical, TCAMS antimalarial set, Kinase-Glo luminescence (AID 1159587); settings: recombinant PfPK7, Kinase-Glo ATP depletion luminescence
Sequence (Q7YTF7 1-343): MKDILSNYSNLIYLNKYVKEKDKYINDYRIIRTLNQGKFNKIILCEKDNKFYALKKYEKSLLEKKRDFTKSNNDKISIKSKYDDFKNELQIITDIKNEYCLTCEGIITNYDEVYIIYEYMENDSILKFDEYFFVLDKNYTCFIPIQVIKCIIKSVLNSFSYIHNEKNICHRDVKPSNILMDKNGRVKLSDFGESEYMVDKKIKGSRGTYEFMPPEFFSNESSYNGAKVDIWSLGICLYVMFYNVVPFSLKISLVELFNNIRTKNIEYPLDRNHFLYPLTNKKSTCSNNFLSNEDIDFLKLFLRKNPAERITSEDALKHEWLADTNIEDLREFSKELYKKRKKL

outcome, inactive:
CCCCNCc1ccc(-c2nc(CN(Cc3ccc(Cl)c(Cl)c3)S(=O)(=O)c3ccc(NC(C)=O)cc3)cs2)cc1
CC(=O)Nc1nc(C(=O)Nc2cccc(-c3ccc4c(cnn4CC4CC4)c3)c2)cs1
CCc1c[nH]c2c(N3CCCC3=O)cc(C(=O)N[C@@H](Cc3ccccc3)[C@H](O)CNC(C)(C)CCCC(C)C)cc12
Nc1ncnc2cc(-c3cccc(S(N)(=O)=O)c3)sc12
COc1cc(F)c2ncc(Cl)c(C(O)CN3CCC(NC(=O)c4ccc5c(n4)NC(=O)CO5)CC3)c2c1 (configuration not stated)
CCN(CC)C(=S)N=Nc1c(O)[nH]c2c(C)cccc12
CCCCCCCCCn1c(NCc2cc(Cl)ccc2O)nc2ccccc21
CCCC(CNCc1cccc(C)c1)CNc1cc(=O)c2ccccc2[nH]1 (configuration not stated)
CCOc1ccc(-c2nonc2NC(=O)c2cccs2)cc1OCC
COc1ccc2nccc([C@@H](O)CN3CCC(NCc4[nH]c5ccccc5c4F)CC3)c2c1
CCc1c(CCNCCCCCCNCCc2ccc(OC)c(OC)c2CC)ccc(OC)c1OC
COc1ccc2nccc(NN=Cc3ccc(F)cc3)c2c1
COc1ccc(-c2ccccc2CNC2Cc3ccccc3C2)cc1S(=O)(=O)NCCN1CCCC1
Cc1ccc(N/C(N)=N/c2ncccc2OCc2c(F)cccc2Cl)cc1
Cc1nc(N)nc(N)c1-c1ccc(Br)cc1
CN(C)CCN(C)Cc1ccc(-c2ccc(NC(=O)c3cccc(Cl)c3)cc2)cc1
CN1CCN(c2cc(NC(=O)c3ccc(-c4ccc(Cl)cc4)cc3)ccc2Cl)CC1
O=C(NCCCCN1CCN(c2cccc3c2OCCO3)CC1)c1ccc(NC(=O)c2cc(Cl)cc(Cl)c2)cc1
O=C(COc1ccc(Cl)c(Cl)c1)NCCCCCN1CCCN(C(=O)Nc2cc(Cl)cc(Cl)c2)CC1
CCN(CCCN1CCCCC1)c1cc(C)nc(Nc2cc(Br)ccc2C)n1
COc1ccc(-c2ccc(Nc3cccc(S(=O)(=O)CCN4CCC(CCN(C)C)CC4)c3)nc2)cn1
O=C(Nc1cccc(-c2csc(-c3nc4ccccc4[nH]3)c2)c1)c1ccoc1
CC(C)CNC(=O)c1cncc(-c2cccc(CNC3Cc4ccccc4C3)c2)c1
CN(Cc1cccc(O)c1)C1CCCN(c2cc(NC(=O)c3ccc(F)cc3)ccn2)C1 (configuration not stated)
COCCNCc1ccc(-c2cccc(CN(C(=O)NCCc3ccccc3)C3CCN(Cc4ccccc4)CC3)c2)cc1
O=C(NCc1cccc(CN2CCOCC2)c1)c1cc(Br)cc(N2CCN(c3ccncc3)CC2)c1
CC(Oc1c(C2CCN(CCCCNC(=O)c3ccc(-c4ccc(Cl)cc4)cc3)CC2)ccc2c1CCCC2)C(N)=O (configuration not stated)
CCn1ncc(Cl)c1CN(C)S(=O)(=O)c1ccc(Br)cc1
NS(=O)(=O)c1ccc(CNC(=O)c2cnc3c(O)cccc3c2Nc2cccc(NC(=O)c3ccc(Cl)c(Cl)c3)c2)cc1
CC(C)C[C@H]1C(=O)N[C@H](C2Cc3ccccc3C2)C(=O)N1[C@@H](C(=O)Nc1ccccc1OCc1ccccc1)c1ccc(F)cc1F
COc1ccc(CN(C)CCCOc2ccc(NC(=O)c3cccc4c(=O)c5cccc(C)c5[nH]c34)cc2)cc1OC
CCCC1N=C(N)N=C(N)N1c1ccc(OC)cc1 (configuration not stated)
OCc1ccc2nc3c(cc2c1)-c1cccc2cccc-3c12
COc1ccc(C)c(Nc2ccnc(Nc3ccc(-c4cnc[nH]4)cc3)n2)c1
Cc1[nH]c(C)c(-c2ccc(OCc3ccccc3)cc2)c(=O)c1Br
CCOc1ccc2nc(C)cc(NN=Cc3cccnc3)c2c1
CN(C)CCNC(=O)c1ccc(-c2cnc3ccc(NCc4ccc(Cl)c(Cl)c4)nn23)cc1
COc1cccc(NC(=O)c2cc([N+](=O)[O-])ccc2NC(=O)CN2CCc3ccccc3C2)c1
CCNC(=O)NC1CCN(Cc2c(-c3cccs3)nc3ccccc3c2C(=O)N[C@@H](C)C2CCCCC2)CC1
